Data on 25 molecules can be found in PubChem BioAssay (NCATS).

Experiment [1] can be described thus: AP1 Signaling Pathway (AID 357). Further: on the % scale 0 is the no-effect control and ±100 the full control effect. The note with it: ME-180 AP-1-bla reporter, EGF-induced, beta-lactamase ratio, 5 h; at 17.2 µM (top of the series) unless noted. The gist of the method: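 A ratiometric CCF4 readout (405 nm excitation; 460 and 530 nm emission) quantified AP-1-driven beta-lactamase in ME-180 cells after 5 h with compound and EC50 EGF; AC50 values were derived for activators and inhibitors.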

The nature of experiment [2]: NFAT Signaling Pathway (AID 444).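 Further: carbachol stimulus at about its EC50 of 1 µM final; on the % scale 0 is the no-effect control and ±100 the full control effect.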 The note with it: Jurkat NFAT-bla M1, carbachol, beta-lactamase ratio, 5 h; at 17.2 µM (top of the series) unless noted. The gist of the method: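 Read-out: CCF4 FRET ratio (460 nm/530 nm) after 1 h RT dye loading, used for %activity and AC50 from titration series. Cells: Jurkat NFAT-β-lactamase/M1 line, treated with compound plus 1 uM carbachol for 5 h, 37 °C.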

Experiment [3] in a line: Stat Signaling Pathway (AID 446).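 Further: ME-180 cervical cancer cells given 40 pM IL-6 alongside compound; SIE-controlled beta-lactamase reporter measured as 460/530 nm FRET emission ratio; on the % scale 0 is the no-effect control and ±100 the full control effect.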 The note with it: ME-180 SIE beta-lactamase reporter, IL-6 stimulated, 5 h; at 17.2 µM (top of the series) unless noted. Put shortly: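 Emission at 460 and 530 nm (excitation 405 nm) reports SIE-controlled beta-lactamase in ME-180 cells. Cells received compound with 40 pM IL-6 for 5 hrs at 37 C; data scaled between 300 pM IL-6 and 125 nM JAK-inhibitor controls.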

For experiment [4], the target named is Glucocorticoid receptor (Homo sapiens) (UniProt P04150). The experiment can be described thus: GR-GFP Redistribution (AID 450;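 active means compounds whose dose series gives a full or clear partial fitted curve of increased nuclear translocation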; further: potency means the concentration at half of the fitted maximal effect).
Experiment [5] in a line: qHTS Assay for Identification of Small Molecule Agonists for Hypoxia Response Element Signaling Pathway (AID 914; active means well fitted activation curve with a large enough effect in the signal ratio, with a control signal flat, not every such curve was filed as active; the % refers to the signal ratio; further: % of control where 0% means no effect). The note with it: ME-180 (cervical carcinoma) HRE-bla reporter, beta-lactamase ratio, CoCl2, 17 h; activation: active compounds read high. Put shortly:
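In Opti-MEM containing 0.5% dialyzed FBS and 10 mM HEPES, ME-180 HRE-bla cells received a compound titration and EC50 CoCl2. They were incubated 17 hours, then CCF4-loaded 2.5 hours at room temperature before ratio reading.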

Values without a mark were called inactive. Records with an inconclusive call do not appear. Active and inactive are the calls of the source. Unless noted, the call rests on the fitted dose curve; in most records, active means well fitted curve in either direction with a large enough effect (not every such curve was filed as active); inconclusive means small, poorly fitted or top-dose-only effect, or another doubt; inactive means flat fitted curve, though single readings scatter.

Sequence of Glucocorticoid receptor (Homo sapiens) (P04150 whole entry, looked up): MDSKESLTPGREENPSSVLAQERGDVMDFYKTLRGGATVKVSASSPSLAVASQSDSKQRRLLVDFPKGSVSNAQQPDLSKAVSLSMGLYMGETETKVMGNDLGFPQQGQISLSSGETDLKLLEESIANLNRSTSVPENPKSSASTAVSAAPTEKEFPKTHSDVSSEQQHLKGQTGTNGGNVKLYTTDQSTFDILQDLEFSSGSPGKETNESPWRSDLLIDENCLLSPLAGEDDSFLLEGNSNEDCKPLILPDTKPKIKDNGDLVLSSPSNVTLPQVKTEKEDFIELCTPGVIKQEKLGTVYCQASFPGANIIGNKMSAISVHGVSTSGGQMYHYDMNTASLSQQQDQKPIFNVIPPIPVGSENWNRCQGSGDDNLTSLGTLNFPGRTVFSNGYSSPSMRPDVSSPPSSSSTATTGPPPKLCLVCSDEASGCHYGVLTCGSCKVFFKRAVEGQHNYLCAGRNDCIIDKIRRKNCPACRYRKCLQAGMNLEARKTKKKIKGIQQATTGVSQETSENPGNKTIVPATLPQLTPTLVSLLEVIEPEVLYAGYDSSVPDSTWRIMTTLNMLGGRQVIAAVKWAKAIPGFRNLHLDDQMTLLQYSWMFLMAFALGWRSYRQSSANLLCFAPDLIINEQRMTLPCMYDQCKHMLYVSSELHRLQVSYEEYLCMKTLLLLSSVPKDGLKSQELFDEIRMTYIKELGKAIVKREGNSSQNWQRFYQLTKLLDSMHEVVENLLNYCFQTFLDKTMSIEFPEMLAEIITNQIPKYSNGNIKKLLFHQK

Consider `CC(C)Oc1ccc(/C(O)=C2/C(=O)C(=O)N(CCN(C)C)C2c2ccco2)cc1` (stereo not given), for which the activity change, negative = inhibition was -1.52% in experiment [1] and -2.83% in experiment [2]. For the same molecule, the activity, negative = inhibition in experiment [3] is 8.49%. Besides, in experiment [4], the Potency was above 20.6 µM. Also, the activation in experiment [5] was -2.15%.
The like results for `O=C(C1CCCCC1)N1CCCn2c1nc1ccccc12` were, in that order, 8.92%, -19.9%, 4.38%, above 20.6 µM and 6.44%.
With `CCN(CC)CCNc1nc2c(c(=O)[nH]c(=O)n2C)n1CCOc1ccccc1`, the activity change, negative = inhibition in experiment [1] was -3.03%; in experiment [2], -7.16%. The activity, negative = inhibition in experiment [3] was 8.2%. The Potency in experiment [4] was above 20.6 µM. In addition, in experiment [5], the activation is 0.547%.
The like results for `COc1ccc(C(=O)C2CCCCC2=O)cc1` (stereo not given) were, in that order, 2.34%, -0.888%, 8.28%, above 20.6 µM and 5.32%.
The like results for `O=C(O)CC(NC(=O)COc1ccc(Cl)cc1Cl)C(=O)O` (stereo not given) were, in that order, 7.75%, 6.45%, 1.25%, above 20.6 µM and 3.63%.
The like results for `Cc1cc(C)n(C(=O)CNC(=O)c2ccc3c(c2)OCCO3)n1` were, in that order, -0.109%, -6.13%, 7.28%, above 20.6 µM and -10.8%.
Turning to `COCc1cc(C)nc(N)c1C#N`, the activity change, negative = inhibition is 5.99% in experiment [1] and -10.9% in experiment [2]. The activity, negative = inhibition in experiment [3] is -0.857%. Further, in experiment [4], the Potency is above 20.6 µM. Moreover, the activation in experiment [5] is 1.6%.
The like results for `CCOC(=O)C1(C(=O)OCC)C(c2ccccc2)CC(O)N1C(C)=O` (stereo not given) were, in that order, 5.72%, 2.25%, -1.29%, above 20.6 µM and 15.4%.
As for `O=C(CSc1nnc(-c2ccco2)c(-c2ccco2)n1)Nc1ccccc1`, the figures for the activity change, negative = inhibition in experiment [1] and in experiment [2] were 3.29% and -3.07%, respectively. Moreover, the activity, negative = inhibition in experiment [3] is -9.01%. Also, in experiment [4], the Potency is above 20.6 µM. The activation in experiment [5] was -14.8%.
The like results for `COC(=O)/C(C#N)=C1/SC=C(C)N1c1ccccc1` were, in that order, 1.21%, 3.89%, 4.42%, above 20.6 µM and -6.52%.
The like results for `N#Cc1nc(COc2ccccc2)oc1N1CCCC1` were, in that order, -20.4%, 4.75%, 0.032%, above 20.6 µM and -0.614%.
For `CN(C=C1C(=O)CC(C)(C)CC1=O)CCN1CCNCC1`, the activity change, negative = inhibition in experiment [1] was 19.5%; in experiment [2] it was -19.2%. Also, the activity, negative = inhibition in experiment [3] is 4.61%. Also, in experiment [4], the Potency is above 20.6 µM. Also, in experiment [5], the activation is -4.98%.
The like results for `COc1ccc2c(c1OC)C(=O)OC2c1c(O)nc(SC)n(-c2ccccc2)c1=O` (stereo not given) were, in that order, -1.4%, -5.89%, -3%, above 20.6 µM and 1.25%.
Consider `Cc1nn(-c2ccccc2)c2c1C(=O)NC(=O)C(C)(C)C2`, for which the results for the activity change, negative = inhibition in experiment [1] and in experiment [2] were -3.8% and 0.783%, respectively. In addition, the activity, negative = inhibition in experiment [3] is 3.56%. Moreover, the Potency in experiment [4] is above 20.6 µM. Moreover, the activation in experiment [5] was -11.1%.
As to `Cn1c(NCCCO)nc2c1c(=O)n(Cc1ccccc1F)c(=O)n2C`, the activity change, negative = inhibition is -2.43% in experiment [1] and 8.23% in experiment [2]. The activity, negative = inhibition in experiment [3] was -2.21%. The Potency in experiment [4] was above 20.6 µM. Further, the activation in experiment [5] was -5.37%.
The like results for `Cc1cccc(-n2ncc3c(NCc4ccco4)ncnc32)c1` were, in that order, -15.1%, -12.4%, -20.3%, above 20.6 µM and 8.46%.
The like results for `CC1=CC(c2ccccc2)n2nc(N3C(=O)C4CC=CCC4C3=O)nc2N1` (stereo not given) were, in that order, 0.952%, 13.9%, 11.6%, above 20.6 µM and 6.95%.
With `Fc1ccc(-c2cnc[nH]2)cc1`, the activity change, negative = inhibition in experiment [1] is 3.07%; in experiment [2] it was -3.45%. Besides, the activity, negative = inhibition in experiment [3] is -3.45%. In addition, in experiment [4], the Potency is above 20.6 µM. The activation in experiment [5] is 14%.
For `Cc1cc(C)n(C(=O)CN2C(=O)CCC2=O)n1`, the values for the activity change, negative = inhibition in experiment [1] and in experiment [2] were 14.2% and 0.324%, respectively. For the same molecule, the activity, negative = inhibition in experiment [3] is 3.71%. In addition, the Potency in experiment [4] is above 20.6 µM. Further, the activation in experiment [5] was 6.68%.
Take `C=CCc1cccc(/C=N/c2ncn[nH]2)c1O`: the activity change, negative = inhibition in experiment [1] was -5.91%; in experiment [2] it was -19.8%. In experiment [3], the activity, negative = inhibition was 5.03%. For the same molecule, the Potency in experiment [4] is above 20.6 µM. Moreover, in experiment [5], the activation is 26.2%.
The like results for `Cc1ccc(-c2n[nH]c(=O)c3ccccc23)cc1S(=O)(=O)NCCN1CCOCC1` were, in that order, 1.31%, -9.43%, 1.81%, above 20.6 µM and -17.3%.
With `COc1ccc(C2C(C#N)=C(N)Oc3n[nH]c(C)c32)cc1CSc1ccccn1` (stereo not given), the activity change, negative = inhibition in experiment [1] is -15.2%; in experiment [2] it was 13.4%. In addition, the activity, negative = inhibition in experiment [3] was -27.9%. The Potency in experiment [4] is above 20.6 µM. Besides, in experiment [5], the activation is -21.4%.
The like results for `CSc1cc(C)nc(N(C)C(C)=O)n1` were, in that order, 16.9%, -4.07%, -0.18%, above 20.6 µM and 14.1%.
Regarding `COc1ccc(CCn2c(=N)c(C#N)cc3c(=O)n4ccccc4nc32)cc1`, the activity change, negative = inhibition in experiment [1] is -1.65%; in experiment [2], -0.836%. Moreover, the activity, negative = inhibition in experiment [3] was 3.03%. Further, the Potency in experiment [4] was above 20.6 µM. Moreover, in experiment [5], the activation was 22.3%.
The like results for `O=C(c1ccc(=O)oc1)N1CCN(C(c2ccccc2)c2ccccc2)CC1` were, in that order, 26.4%, -101% (active), -15.5%, above 20.6 µM and 9.9%.
